NPC1 promoter act – qHTS Assay for NPC1 Promoter Activators; Huh7 NPC1 promoter luciferase reporter, 24 h; Potency, µM (doses to about 9.22 µM), without a hit: top-dose activation, most hits filed as activators; 2.4% of 320,000 active; note: % of control where 0% means no effect; nearly all actives have a fitted effect of over 60% in size
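Quantitative HTS used a cell-based reporter: Huh7 cells stably bearing the NPC1 promoter upstream of luciferase were treated with compounds for 24 h, and promoter activation was read as luminescence.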
ELG1 genotoxic – qHTS screen for small molecules that induce genotoxicity in human embryonic kidney (HEK293T) cells expressing luciferase-tagged ELG1; HEK293T ELG1-luciferase reporter, luminescence, 16 h; AID 504466, 2011; Potency, µM (top dose mostly 46 µM), without a hit: top-dose activity change, positive = activation, most hits filed as activators; 1.3% of 330,000 active; note: % of control where 0% means no effect; nearly all actives have a fitted effect of over 60% in size
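HEK293T cells expressing luciferase-tagged ELG1 were exposed to compound or DMSO vehicle for 16 hr at 37 °C and 5% CO2. Luciferase activity was then measured with ONE-Glo after 30 min at room temperature.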
KinaseGlo FLuc – Counterscreen for Luciferase (Kinase-Glo TM) Inhibition. Potency, µM (top dose mostly 38.3 µM), inactives show top-dose activity change, negative = inhibition, usual class: inhibitors. Luciferin 4-monooxygenase (Photuris pensylvanica), Q27757. Kinase-Glo luciferase, ATP luminescence, 8 min. 0.28% of 200,000 active; note: % is set by controls: 0 for no effect and ±100 for the full control effect; nearly all actives have a fitted effect of over 60% in size
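Compounds were added to a substrate mix at pH 7.2 (50 mM imidazole, 10 uM ATP, within the enzyme's linear range), followed by Kinase-Glo detection reagent; luminescence was measured after 8 minutes at ambient temperature.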
SMN2 splice enh – qHTS Assay for Enhancers of SMN2 Splice Variant Expression. HEK293 SMN2-luciferase splicing reporter, luminescence, 30-36 h. Potency, µM (series often up to 46.1 µM), for the others: top-dose activity change, positive = activation, usual class: activators. 2.8% of 210,000 active. AID 1458, 2008; note: % of control where 0% means no effect; nearly all actives have a fitted effect of over 55% in size
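qHTS luciferase splicing reporter: luminescence rises when SMN2 exon 7 is included in transfected HEK293 cells. Compound exposure lasted 30-36 h at 37C, with 4.5 mM final sodium butyrate as control, followed by a ONE-Glo read.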
FLuc counter – qHTS profiling assay for firefly luciferase inhibitor/activator using purifed enzyme and Km concentrations of substrates (counterscreen for miR-21 project) | Luciferin 4-monooxygenase (Photinus pyralis), P08659 | purified FLuc, Km substrates, luminescence inhibition | Potency, µM (series often up to 57.5 µM), without a hit: at the highest dose activity change, negative = inhibition, hits mostly inhibitors | 6.9% of 360,000 active | AID 588342, 2011;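 note: plate controls were vehicle for no effect and reference inhibitor for full effect; nearly all actives have a fitted effect of over 55% in size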
Target sequence (P08659 whole entry, looked up): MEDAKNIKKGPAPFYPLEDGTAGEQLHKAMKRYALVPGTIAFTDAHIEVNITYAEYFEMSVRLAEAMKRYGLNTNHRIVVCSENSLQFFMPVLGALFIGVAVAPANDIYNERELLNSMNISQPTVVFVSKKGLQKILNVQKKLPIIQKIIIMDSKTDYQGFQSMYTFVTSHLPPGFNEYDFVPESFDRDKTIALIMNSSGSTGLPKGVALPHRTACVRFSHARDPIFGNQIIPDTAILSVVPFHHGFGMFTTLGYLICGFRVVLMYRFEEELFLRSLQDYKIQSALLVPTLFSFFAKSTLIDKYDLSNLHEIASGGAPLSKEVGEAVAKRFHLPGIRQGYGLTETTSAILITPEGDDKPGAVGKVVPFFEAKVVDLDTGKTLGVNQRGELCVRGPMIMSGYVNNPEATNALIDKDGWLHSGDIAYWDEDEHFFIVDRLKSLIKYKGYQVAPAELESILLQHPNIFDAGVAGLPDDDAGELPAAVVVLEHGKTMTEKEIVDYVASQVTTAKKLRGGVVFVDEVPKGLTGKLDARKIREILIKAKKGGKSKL
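Biochemical qHTS of compounds, final roughly 60 µM downward over six points, against 10 nM purified firefly luciferase using Km concentrations of substrates (10 uM D-luciferin, 10 uM ATP) in Tris acetate pH 7.5 buffer; luminescence output.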
Rab9 prom act – qHTS Assay for Rab9 Promoter Activators; Huh7 Rab9 promoter-luciferase reporter, luminescence, 24 h; Potency, µM (highest dose often 9.22 µM), inactives show top-dose activation, negative = inhibition, usual class: activators; 2.8% of 320,000 active; AID 485297, 2010; note: % of control where 0% means no effect; nearly all actives have a fitted effect of over 60% in size
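Huh7 cells stably carrying Rab9 promoter–luciferase reporter, plated 1500 cells/well, compound added after 2 h and incubated 24 h at 37 °C; luciferase luminescence then read after 10 min with detection reagent.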
* hit, by the source's call; ! = not active in a repeat; [ ] = dose if it differs, or a comment. Shown are actives, neighbours in structure and some others; about 7.5% of the full set was active somewhere. Calls come from the whole dose curve; as a rule, active = well fitted curve in the direction sought with a large enough effect; inconclusive = small, poorly fitted or top-dose-only effect, or another doubt; inactive = no such curve, though single readings can be large; an effect the other way counts as inactive or inconclusive. Potency is the fitted concentration of half-maximal effect.

What do the screens show for `Cc1nn(C)c(C)c1N=Cc1c(O)ccc2ccccc12`?
NPC1 promoter act: 0%; ELG1 genotoxic: -1%; KinaseGlo FLuc: -8%; SMN2 splice enh: 10%; FLuc counter: 13µM*; Rab9 prom act: 15%

Results for COc1ccc(N=C2C(=Nc3ccc(OC)cc3)N(c3ccccc3)C(=S)N2C(=O)c2ccc(Cl)cc2)cc1 ?
NPC1 promoter act: 2%; ELG1 genotoxic: inconclusive; KinaseGlo FLuc: -4%; SMN2 splice enh: 25µM*; FLuc counter: inconclusive; Rab9 prom act: 17%

Results for CCCOc1ccc(CNC(=O)C(NS(=O)(=O)c2cccs2)C(C)C)cc1 (stereo not given) ?
FLuc counter: -2%

What do the screens show for `Cn1c(=O)c(C(=O)Nc2ncccc2O)c(O)c2ccccc21`?
NPC1 promoter act: 3.2µM*; ELG1 genotoxic: inconclusive; KinaseGlo FLuc: -4%; SMN2 splice enh: 24%; FLuc counter: inconclusive; Rab9 prom act: inconclusive

Results for COc1cc(C(=O)NCCOc2ccccc2)cc(OC)c1OC ?
NPC1 promoter act: 1%; ELG1 genotoxic: 8%; FLuc counter: -6%; Rab9 prom act: -1%[1.84 µM]

Results for Cc1ccccc1-c1noc(-c2ccccc2C(=O)O)n1 ?
NPC1 promoter act: 19%; ELG1 genotoxic: 14%; FLuc counter: 19µM*; Rab9 prom act: 17%

What do the screens show for `Cc1ccc(C)c(N2C(=N)S/C(=C\c3ccc(-c4ccccc4C(=O)O)o3)C2=O)c1`?
NPC1 promoter act: 2%; ELG1 genotoxic: 2%; KinaseGlo FLuc: 5%; SMN2 splice enh: 12%; FLuc counter: inconclusive; Rab9 prom act: -2%

What do the screens show for `O=C(c1ccccc1)N1CCN(c2ncnc3c2cnn3-c2ccccc2)CC1`?
NPC1 promoter act: 23%; ELG1 genotoxic: -2%; KinaseGlo FLuc: -7%; SMN2 splice enh: -19%; FLuc counter: -21%; Rab9 prom act: inconclusive

How did Cc1ccc(Nc2nc(-c3sc(NC(=O)c4cccc(Cl)c4)nc3C)cs2)cc1 do in these assays?
NPC1 promoter act: -5%; ELG1 genotoxic: -2%; KinaseGlo FLuc: -4%; SMN2 splice enh: -11%; FLuc counter: 9.5µM*; Rab9 prom act: 3%

How did O=C(O)C(=O)/C(=C\c1ccccc1)c1ccc2ccccc2n1 do in these assays?
NPC1 promoter act: 3%; ELG1 genotoxic: 9.2µM*; KinaseGlo FLuc: 8%; FLuc counter: -19%; Rab9 prom act: 2%

How did O=C(/C=C/c1ccco1)Nc1cccc2cccnc12 do in these assays?
NPC1 promoter act: 26%; ELG1 genotoxic: inconclusive; KinaseGlo FLuc: -4%; SMN2 splice enh: inconclusive; FLuc counter: 15µM*; Rab9 prom act: 26%

Results for CCOc1ccc(NC(=O)CSc2oc(-c3ccc(C)cc3)nc2S(=O)(=O)c2ccc(C)cc2)cc1 ?
SMN2 splice enh: 7%; FLuc counter: 2%

How did Cc1ccc(-c2cc(C(=O)NCc3cnn(C)c3C)c3cc(Br)ccc3n2)cc1 do in these assays?
NPC1 promoter act: 18%; ELG1 genotoxic: 6%; KinaseGlo FLuc: -5%; SMN2 splice enh: 15%; FLuc counter: 2.1µM*; Rab9 prom act: 1%

What do the screens show for `CCN(Cc1ccccc1)c1ncnc2c1cnn2-c1ccc(F)cc1`?
FLuc counter: 7.6µM*

How did COCC(=O)N1CCC2(CCCN(c3ccncc3)C2)CC1 do in these assays?
KinaseGlo FLuc: 4%; SMN2 splice enh: 0%

What do the screens show for `CSc1cccc(NC(=O)COc2ccccc2)c1`?
NPC1 promoter act: 11%; ELG1 genotoxic: 4%; KinaseGlo FLuc: -3%; SMN2 splice enh: 5%; FLuc counter: 17µM*; Rab9 prom act: 1%

What do the screens show for `CCOc1ccc(NC(=O)c2cc3ccccc3cc2O)cc1`?
NPC1 promoter act: inconclusive; ELG1 genotoxic: inconclusive; FLuc counter: 0.76µM*; Rab9 prom act: 2.8µM*

Results for CN(C)c1ccc(/C=C(/C#N)C(=O)NCc2ccccc2)o1 ?
NPC1 promoter act: inconclusive; ELG1 genotoxic: inconclusive; KinaseGlo FLuc: 4%; SMN2 splice enh: 13µM*; FLuc counter: inconclusive; Rab9 prom act: inconclusive

Results for CC(=O)c1ccc(OC(=O)CCNC(=O)c2ccccc2)cc1 ?
ELG1 genotoxic: 3%

What do the screens show for `CCOc1ccccc1C(=O)Nc1ccc(S(=O)(=O)Nc2onc(C)c2C)cc1`?
SMN2 splice enh: -12%; FLuc counter: inconclusive

What do the screens show for `Cc1cc(C(=O)OCC(=O)N2CCC(c3ccccc3)=N2)ccc1[N+](=O)[O-]`?
NPC1 promoter act: -2%; ELG1 genotoxic: 3%; FLuc counter: 13%; Rab9 prom act: 1%

How did Cc1ccc(NC(=O)CN2C(=O)COc3ccc(S(=O)(=O)N4CCOCC4)cc32)c(Cl)c1 do in these assays?
FLuc counter: -2%

What do the screens show for `COc1ccccc1NC(=O)c1coc(=O)c(Br)c1`?
NPC1 promoter act: 4%; ELG1 genotoxic: inconclusive; FLuc counter: -3%; Rab9 prom act: inconclusive

Results for CCOC(=O)/C=C(\C)Sc1cc(O)c2ccccc2c1O ?
NPC1 promoter act: -2%; ELG1 genotoxic: -12%; FLuc counter: 9.5µM*; Rab9 prom act: -32%

What do the screens show for `Cc1cccc(/C=C2\CS/C(=C\c3cccc(C)c3)C2=O)c1`?
NPC1 promoter act: -3%; ELG1 genotoxic: 8%; KinaseGlo FLuc: 16%; SMN2 splice enh: -6%; FLuc counter: 8.5µM*; Rab9 prom act: 3%

What do the screens show for `COc1ccc(/C=N/Nc2ccc(C(=O)O)cc2)cc1OC`?
NPC1 promoter act: 0.32µM*; ELG1 genotoxic: inconclusive; FLuc counter: 1.3µM*; Rab9 prom act: 0.32µM*

How did Cc1ccc(SCCN2CCC(O)CCC2=O)cc1 (stereo not given) do in these assays?
NPC1 promoter act: 9%; ELG1 genotoxic: 11%; FLuc counter: -3%; Rab9 prom act: 9%

What do the screens show for `CN1CCc2c(sc(/N=C/c3cc(Cl)ccc3O)c2C#N)C1`?
NPC1 promoter act: 18%; ELG1 genotoxic: 16µM*; FLuc counter: 2.4µM*; Rab9 prom act: inconclusive

Compound activity from PubChem.
